Reference: PubChem BioAssay (NCI)
This is part of a sample that, as a whole, favours compounds with a hit. Of some 79,000 tested, about 15% had one in any assay. Values without a mark were called inactive. The source made the active and inactive calls. Cut-off read from the data, not from the text of the source: active = growth inhibition above about 70%; inactive = the rest.

test: NCI Yeast Anticancer Drug Screen. Data for the rad50 strain (AID 155);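 note: 0% = growth of vehicle-only cultures of the same strain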; conditions: S. cerevisiae rad50 strain growth inhibition; at 50.0 µM; active compounds read high
How it was run: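 Cells are treated with compound, grown, and their growth is then scored against vehicle-only cultures of the same repair-deficient yeast strain.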

First: COC1=CC(=O)N(C)C(O)C1(C#N)OC1OC(CO)C(O)C(O)C1O (stereo unspecified)
Second: Cc1cn(C2CC(C)N(CCO)O2)c(=O)[nH]c1=O (stereo unspecified)
The growth inhibition of the first is higher: 5.25% for the first, -8.1% for the second.

Going from `CC1=CC[C@@H](Br)C(C)(C)[C@]12CC[C@]1(C)O[C@@H]1C2` to `COc1ccc2c(c1)C1(C)CCCC(C)(C(N)=O)C1CC2` (stereo unspecified), the growth inhibition falls from 3.15% to 0.1%.

Going from `Cn1c(=O)c2c(nc3sc4nc5ccccc5nc4n32)n(C)c1=O` to `O=C(/C=C/c1ccccc1)NCCC1(O)C(=O)Nc2ccccc21` (stereo unspecified), the growth inhibition rises from -9.7% to -8%.

First: C/C=C(\C(=C\C)c1ccc(OC(=O)c2ccccc2)c(C2CCCCC2)c1)c1ccc(O)c(C2CCCCC2)c1
Second: NC(=O)c1ccccc1OC(=O)Nc1ccccc1
The growth inhibition of the first is higher: 49% for the first, 16.6% for the second.

Compared with `CCOC(=O)NN(C/C(Cl)=C/Cl)C/C(Cl)=C/Cl`, `C=CCCC(=O)OC(C)(C)C` is higher in growth inhibition: -2% for the first, 16.8% for the second.

Going from `CN(C)C(=S)/N=c1\ssc(=S)n1C1CCCCC1` to `O=C1CCCCc2cccc(O)c21`, the growth inhibition rises from -22.1% to 2%.

Compared with `Cc1cc2c(cc1[N+](=O)[O-])OCCO2`, `C[N+]1=CN(c2ccc(Cl)cc2)Cc2cc(Cl)ccc21` is higher in growth inhibition: 11.3% for the first, 31.1% for the second.

First: CCCCCCC1OCC(CC)(CC)CO1
Second: CCCCC(CC)CCC(O)CC(C)C (stereo unspecified)
The growth inhibition of the first is higher: 11.8% for the first, -10.2% for the second.

Compared with `CC(=O)Nc1ccc(Cc2ccc(O)cc2)cc1`, `Clc1ccc(C(CI)c2ccccc2Cl)cc1` (stereo unspecified) is higher in growth inhibition: 1.55% for the first, 10.8% for the second.

With `O=C1CCCC(=O)N1CCCO` the growth inhibition was 10.1%.

In the case of `CC(C)/C(Cl)=N/OC(=O)Nc1ccc(Cl)c(Cl)c1`, the growth inhibition is reported as 85.5% (active).
For `O=C(C=C(C(F)(F)F)C(F)(F)F)/C=C/c1ccccc1`, the growth inhibition was 99.5% (active).

test: NCI Yeast Anticancer Drug Screen. Data for the mec2-1 strain (AID 157); conditions: S. cerevisiae mec2-1 strain, at 50.0 µM, active compounds read high
How it was run: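 Each compound was tested on mec2-1 yeast, a strain altered in DNA damage repair or cell cycle control. Growth inhibition is reported relative to vehicle.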

Compared with `CCOC(=O)NC(Nc1cccc(F)c1)(C(F)(F)F)C(F)(F)F`, `CCOC(=O)C(Nc1cccc2ccccc12)C(=O)OCC` is higher in growth inhibition: -9.05% for the first, 19.1% for the second.

First: N#C/C(=C\c1ccccc1[N+](=O)[O-])C(=O)O
Second: O=C(/C=C/c1ccccc1)NCCC1(O)C(=O)Nc2ccccc21 (stereo unspecified)
The growth inhibition of the first is higher: 0.45% for the first, -17.2% for the second.

Compared with `O=C1c2cc3ccccc3cc2NC(O)c2cccn21` (stereo unspecified), `CC1(C)Nc2cc3c(cc2-n2cccc21)oc1ccccc13` is lower in growth inhibition: 4.6% for the first, -3.55% for the second.

First: C/C=C(\CC)C(C#N)(CCC)C(=O)OCC (stereo unspecified)
Second: CCCCN(CCCC)C(=O)C(=O)C(C)C(=O)CC (stereo unspecified)
The growth inhibition of the first is lower: -17.6% for the first, -2.75% for the second.

Compared with `CCN(CC)CC(C)(C)C(=O)/C=C/c1ccc(OC)cc1`, `COc1ccc(OC)c(NC(=O)OCc2ccc3c(c2)OCO3)c1` is lower in growth inhibition: -8.2% for the first, -14% for the second.

Going from `C=CCOc1cc(=O)[nH]c2ccccc12` to `Brc1ccccc1N=Nc1ccccc1Br`, the growth inhibition rises from -4.4% to 3.95%.

Going from `c1ccc2oc(-c3ccc4c(c3)OCO4)nc2c1` to `Clc1ccc(C(CI)c2ccccc2Cl)cc1` (stereo unspecified), the growth inhibition falls from 42.8% to 11.3%.

Compared with `CC1(C)OC[C@@H](O)[C@H](C#N)CO1`, `CC1(C)OC2COC(CNCC3OCC4OC(C)(C)OC34)C2O1` (stereo unspecified) is lower in growth inhibition: 27.6% for the first, -14.4% for the second.

First: O=c1ccn(C2OC(C(O)CO)C(O)C2O)c(=O)[nH]1 (stereo unspecified)
Second: Cc1cn(C2CC(C)N(CCO)O2)c(=O)[nH]c1=O (stereo unspecified)
The growth inhibition of the first is lower: -2.55% for the first, -1.35% for the second.

First: CC(=O)c1cccc(NC(=O)Nc2cccc3ccccc23)c1
Second: NC(=O)c1ccccc1OC(=O)Nc1ccccc1
The growth inhibition of the first is lower: 5.7% for the first, 7.5% for the second.

Going from `CNc1n[nH]c(-c2ccccc2)n1` to `Cn1c(=O)c2c(nc3sc4nc5ccccc5nc4n32)n(C)c1=O`, the growth inhibition rises from -17.5% to -15.9%.

Compared with `NC(N)=NC(N)=Nc1cnccn1`, `O=C1CCCCc2cccc(O)c21` is lower in growth inhibition: 6.8% for the first, -3.85% for the second.

Going from `COC1=CC(=O)N(C)C(O)C1(C#N)OC1OC(CO)C(O)C(O)C1O` (stereo unspecified) to `COc1ccc2c(c1)C1(C)CCCC(C)(C(N)=O)C1CC2` (stereo unspecified), the growth inhibition falls from -12.8% to -15.8%.

First: CC1=CC[C@@H](Br)C(C)(C)[C@]12CC[C@]1(C)O[C@@H]1C2
Second: Cc1cc2c(cc1[N+](=O)[O-])OCCO2
The growth inhibition of the first is lower: -33.6% for the first, 3.9% for the second.

Going from `C/C=C(\C(=C\C)c1ccc(OC(=O)c2ccccc2)c(C2CCCCC2)c1)c1ccc(O)c(C2CCCCC2)c1` to `CC(=O)Nc1ccc(Cc2ccc(O)cc2)cc1`, the growth inhibition falls from 34.5% to 6.65%.

Going from `CCOC(=O)NN(C/C(Cl)=C/Cl)C/C(Cl)=C/Cl` to `C=CCCC(=O)OC(C)(C)C`, the growth inhibition falls from -0.95% to -15.4%.

Compared with `CN(C)C(=S)/N=c1\ssc(=S)n1C1CCCCC1`, `O=C1CCCC(=O)N1CCCO` is lower in growth inhibition: 2.55% for the first, -6.4% for the second.

First: CCCCCCC1OCC(CC)(CC)CO1
Second: CCCCC(CC)CCC(O)CC(C)C (stereo unspecified)
The growth inhibition of the first is lower: -12.4% for the first, -11.3% for the second.

Work on `C[N+]1=CN(c2ccc(Cl)cc2)Cc2cc(Cl)ccc21` yielded a growth inhibition of -12.1%.

With `Cc1cc(C)c(NS(=O)(=O)c2ccc(Cl)cc2)cc1C` the growth inhibition was 85.8% (active).
With `CC(C)/C(Cl)=N/OC(=O)Nc1ccc(Cl)c(Cl)c1` the growth inhibition was 90.8% (active).
For `O=C(C=C(C(F)(F)F)C(F)(F)F)/C=C/c1ccccc1`, the growth inhibition was 99.7% (active).
